In all, about 52,000 compounds went through this assay and about 4,300 (8.3%) were called active. No stated cut-off is given here; in the data, active means survival mostly below about 52% (no sharp cut-off); inactive means mostly above about 56%. The list comes from a sample in which actives are over-represented; it also holds similar structures and randomly drawn compounds.

The test system of this assay is DeltatarO mutant. Kind of assay: growth inhibition of S. aureus wild type versus tarO mutant, primary screen, teichoic acid synthesis inhibitors, RN4220, OD600 (AID 463173). Particulars: OD600, 18 h, stronger effect = lower value, screened at 18.75 µg/mL (by protocol).
For the compound `Cc1cc(C)c(NC(=O)CCS(=O)(=O)c2cc3c(cc2Cl)NC(=O)CO3)c(C)c1`, the survival is 80% (inactive).
In the case of `COCCCNC(=O)c1ccc2c(c1)N(Cc1ccccc1F)C(=O)c1ccccc1S2=O` (stereo unspecified), the survival was 83% (inactive).
Then `CCOC(=O)c1c(NC(=O)COc2ccc(OC)cc2)sc(C(=O)N(CC)CC)c1C`, with 3% (active).
Then `CC(C)NC(=O)Cc1ccc(Br)cc1`, with 80% (inactive); and `CCOc1ccccc1-c1nc(SCC(=O)c2ccc(OC)c(Br)c2)n[nH]1`, with 53% (inactive).
Next, `O=C(NCc1cccnc1)c1nn(-c2ccc(F)cc2)nc1CO`: 111% (inactive); `C#CCn1c(C2CC(=O)N(c3ccc(OCC)cc3)C2)nc2ccccc21` (stereo unspecified): 62% (inactive); `COc1cccc(Nc2sc(C(=O)c3ccc(F)cc3)c(N)c2C(=O)NCc2ccc(Cl)cc2)c1`: 8% (active).
Take `CCc1ccc(NS(=O)(=O)c2ccc3[nH]cc(C(=O)NC4CCCC4)c(=O)c3c2)cc1`: the survival is 8% (active).
`Cc1ccc(Cl)cc1NC(=O)Cn1cc2c(n1)CCCCC2`: the survival is 68% (inactive).
For `Cc1cccc(-n2cc(-c3ccccc3)c3c(NC(C)C)ncnc32)c1`, the survival was 107% (inactive).
Next, `Cn1cnc(S(=O)(=O)N2CCCC(C(=O)Nc3ccc(OC(F)(F)F)cc3)C2)c1` (stereo unspecified): 25% (active); `CCOc1ccccc1CNC(=O)C1CCN(c2nc3ccccc3nc2C(F)(F)F)CC1`: 69% (inactive).
Then `CCCN1CC=C2C(C#N)=C(N)C(C#N)(C#N)C(c3cccc(OC)c3)C2C1` (stereo unspecified), with 95% (inactive); and `Cn1c(=O)c2c(nc(Oc3ccccc3)n2Cc2c(Cl)cccc2Cl)n(C)c1=O`, with 84% (inactive); and `CSc1ncc(C(=O)NCc2cccc(F)c2)c(-c2ccccc2)n1`, with 70% (inactive).
Next, `COc1ccccc1CNC(=O)c1ccc2nc(CCc3ccccc3)oc2c1`: 83% (inactive).
In the case of `CCOc1ccc(NC(=O)N2CC=C(c3c[nH]c4ccccc34)CC2)cc1`, the survival is 83% (inactive).
Turning to `Cc1cc(-c2ccc(C)c(S(=O)(=O)N(Cc3cccs3)C(C)C)c2)on1`, the survival is 65% (inactive).
Then `CCOc1ccc(CNC(=O)c2ccc3c(c2)c(C)c(C)n3Cc2ccc(Cl)cc2)cc1`, with 67% (inactive); and `CCOc1ccc(-n2c(=O)c3c(C)c(C)sc3n(Cc3c(F)cccc3Cl)c2=O)cc1`, with 96% (inactive).
Then `COc1ccc(Cl)cc1NC(=O)CN(c1cccc(C)c1C)S(=O)(=O)c1ccccc1`, with 72% (inactive); and `CCOc1ccccc1NC(=O)c1ccc(C(=O)Nc2ccccc2OCC)cc1`, with 83% (inactive).
Then `COc1ccc(CCNc2nc(-c3ccccc3OC)cc(C(F)(F)F)n2)cc1OC`, with -8% (active).
For the compound `COc1ccc(-c2noc(CCC(=O)NCc3ccc(C)cc3)n2)cc1`, the survival is 103% (inactive).
Next, `COc1ccc(C(=O)CCC(=O)Nc2ccc(OC)c(Cl)c2)cc1`: 86% (inactive); `Cc1ccc2oc(-c3cccc(NC(=O)c4cccc5c(Cl)cccc45)c3)nc2c1`: 51% (active).
Next, `CC1=C(C(=O)OC2CCCC2)C(c2ccccc2Cl)CC(=O)N1` (stereo unspecified): 70% (inactive); `COc1ccc(CC(=O)NCc2ccc3c(c2)CCN3C(C)=O)cc1`: 96% (inactive); `O=C(CSC1=Nc2ccccc2C2=NC(Cc3ccccc3)C(=O)N12)Nc1ccccc1` (stereo unspecified): 74% (inactive).
Then `COc1ccc(-c2cc(C(=O)NCCc3ccccc3)c3cc(C(C)C)ccc3n2)cc1`, with 76% (inactive); and `O=C(NCc1cccs1)c1ccc(Cn2c(SCc3ccc(F)cc3)nc3cccnc32)cc1`, with 84% (inactive).
Turning to `CCN(CCCNC(=O)CN1N=C(c2ccccc2)CCC1=O)c1ccccc1`, the survival was -5% (active).
As for `COc1ccc(NC(=O)c2ccco2)cc1NC(=O)C(C)(C)Oc1ccc(Cl)cc1`, the survival is 40% (active).
Then `COC(=O)c1ccccc1NC(=O)Cn1cc(S(=O)(=O)Cc2ccccc2F)c2ccccc21`, with 94% (inactive); and `Cc1cccc(OCCCSc2nc(-c3ccc(C(C)(C)C)cc3)nc3cc(=O)[nH]n23)c1C`, with 102% (inactive); and `CCOc1ccc(NC(=O)NCc2cccn2Cc2ccccc2)cc1`, with 72% (inactive).
Next, `CCN1CCN(C(=O)c2ccc3c(c2)N(Cc2ccccc2F)C(=O)c2ccccc2S3=O)CC1` (stereo unspecified): 105% (inactive).
On to `COc1ccc(OC)c(NC(=O)CSc2c3c(nc4cc(Cl)ccc24)CCCC3)c1`, for which the survival was 86% (inactive).
Next, `CCOc1ccc(CCNC(=O)Cn2ncn3c(cc4ccccc43)c2=O)cc1OCC`: 85% (inactive); `COc1ccccc1N1CCN(C(=O)CCS(=O)(=O)c2cc(Br)cc3c2N(C(C)=O)CC3)CC1`: 53% (inactive).
Next, `CCOc1ccccc1NC(=O)c1cc2cc3cc(C)ccc3nc2s1`: 91% (inactive); `CC1CCN(c2nc(-c3ccc(C(C)(C)C)cc3)nc3ccccc23)CC1`: 6% (active).
Next, `NC(=O)C1CCN(S(=O)(=O)c2ccc(N3CCCCS3(=O)=O)cc2)CC1`: 116% (inactive); `COc1ccc(NC(=O)Cn2nc(SC)c(S(=O)(=O)c3ccc(C)cc3)c2N)cc1OC`: 25% (active).
Regarding `CC(=O)Nc1ccc(NC(=O)CCc2c(C)nc3c(c(C)nn3-c3ccccc3)c2C)cc1`, the survival was 107% (inactive).
Next, `COc1ccc(NC(=O)c2cc3nc(-c4ccc(Cl)c(Cl)c4)cc(C(F)(F)F)n3n2)c(OC)c1`: 47% (active); `O=C(COc1ccccc1)Nc1ccccc1C(=O)OCc1cc(=O)n2nc(C3CC3)sc2n1`: 89% (inactive); `Cc1cc(N2CCN(c3cccc(C)c3C)CC2)n2nc(C)c(-c3ccc(Cl)cc3)c2n1`: 87% (inactive).
Then `COc1ccc(CNC(=O)CC(c2ccc(OC)c(OC)c2)N2Cc3ccccc3C2=O)cc1` (stereo unspecified), with 87% (inactive); and `COc1ccc(CN2CCc3c(c(=O)n4ncc(C(=O)N5CCN(c6ccccc6OC)CC5)c4n3C)C2)cc1`, with 89% (inactive).
Next, `Cc1ccc(OCC(=O)Nc2nnc(SCc3cc(=O)n4cccc(C)c4n3)s2)cc1`: 76% (inactive); `CCOC(=O)C1CCN(c2nc(-c3ccc(Br)cc3)nc3ccccc23)CC1`: 83% (inactive); `COc1ccc(C)cc1NS(=O)(=O)c1ccc2c3c(cccc13)C(=O)N2`: 58% (inactive).
On to `O=c1c2c(-c3ccc(Cl)cc3)ccnc2[nH]n1-c1ccccc1`, for which the survival was 67% (inactive).
Next, `CCc1nn2c(-c3ccco3)ccnc2c1-c1ccc(F)cc1`: 81% (inactive); `COc1ccc(CNC(=O)CSc2ncc3c(n2)-c2ccc(Cl)cc2N(Cc2ccccc2)S3(=O)=O)cc1`: 49% (inactive); `Cc1ccc(CCNC(=O)C2CCCN(Cc3nc(-c4cccc(Cl)c4)oc3C)C2)cc1` (stereo unspecified): 25% (active).
Then `COc1ccc(Br)c2c1-c1nc(NC(=O)c3cccc(C)c3)sc1C2`, with 44% (inactive); and `COc1ccccc1NC(=O)Cn1nnc(C(=O)NCc2ccc3c(c2)OCO3)c1N`, with 103% (inactive).
Next, `Cc1ccc(-n2nnnc2CNC(=O)C(C)(C)C)cc1C`: 46% (active); `Cc1cccc(C(=O)Nc2sc3c(c2C(=O)NCc2ccco2)CCCC3)c1`: 83% (inactive).
For the compound `COc1ccc(-c2nc3ccccc3n3c(-c4ccccc4)c4c(=O)n(C)c(=O)n(C)c4c23)cc1`, the survival is 80% (inactive).
Next, `COc1ccc(/C=C/c2nc(C#N)c(N3CCN(c4ccccc4)CC3)o2)cc1OC`: 88% (inactive).
Then `O=C(Nc1cccc(Cl)c1Cl)c1ccc2c(c1)N(Cc1cccc(Cl)c1)C(=O)c1ccccc1S2(=O)=O`, with 108% (inactive).
Next, `COc1ccc(NC(=O)Cn2c(=O)n(C(C)C)c(=O)c3oc4ccccc4c32)cc1Cl`: 42% (active); `O=C(O)CCc1ccc(-c2ccccc2)n1-c1ccc(C(=O)O)cc1`: 131% (inactive); `Cc1cc2oc(=O)cc(C)c2c2occ(-c3ccc(Cl)cc3)c12`: 72% (inactive).
As for `CCCNC(=O)c1cnc2sc(N3CCCCC3)nn2c1=O`, the survival was 99% (inactive).
Next, `Oc1c(C(c2ccccc2F)N2CCOCC2)sc2nc(-c3ccco3)nn12` (stereo unspecified): 80% (inactive); `CCOC(=O)c1cnc2c(C)cc(C)cc2c1Nc1cccc(C(=O)O)c1`: 5% (active); `CCC(=O)N1CCc2cc(CNS(=O)(=O)c3ccc(Cl)s3)ccc21`: 93% (inactive).
Next, `COc1cccc(OCc2cc(=O)n3cc(C)sc3n2)c1`: 40% (active); `COc1ccc(NC(=O)c2ccco2)cc1NC(=O)c1cc(OC)c(OC)c(OC)c1`: 71% (inactive).
Then `Cc1ccc(C)c(NC(=O)C2CCN(c3nn4c(=O)cc(C)nc4s3)CC2)c1`, with 106% (inactive); and `COc1ccc(/C=C\c2onc(C)c2S(=O)(=O)N2CCC(C(=O)Nc3cccc(C)c3C)CC2)cc1`, with 68% (inactive).
Turning to `O=C(Nc1ccc(N2CCN(CCOc3ccc(Cl)cc3)CC2)c(C(=O)O)c1)c1ccc(F)cc1`, the survival was 20% (active).
Next, `CCOC(=O)c1nc(Nc2ccc(OC)cc2)c2ccccc2n1`: 153% (inactive).
Then `Cc1ccc(NC(=O)c2cnc(SCC(=O)N3CCCc4ccccc43)n(C)c2=O)cc1C`, with 85% (inactive); and `O=C(Nc1ccc(Br)cc1)Nc1nc2c(s1)CCCCCC2`, with 83% (inactive).
Then `CCN(CC)CCNC(=O)CSc1nc2nc(C)c(Cc3ccccc3)c(C)n2n1`, with 86% (inactive); and `CCc1cc2c(cc3c(=O)n(CC(=O)NC4CCC(C)CC4)nc(CC)n32)s1` (stereo unspecified), with 115% (inactive); and `Brc1ccc(-c2cn3cc(Cc4ccccc4)sc3n2)cc1`, with 64% (inactive).
Take `COc1cc(-c2nnc(SCC(=O)Oc3ccccc3Cl)o2)cc(OC)c1OC`: the survival is 84% (inactive).
Then `Cc1ccc(NC(=O)CN2C(=O)COc3ccc(S(=O)(=O)Nc4ccccc4)cc32)c(C)c1`, with 54% (inactive); and `COc1ccc(CCn2c3c(c(=O)[nH]c2=O)C(NC(=O)c2ccccc2F)(C(F)(F)F)C(=O)N3)cc1OC` (stereo unspecified), with 60% (inactive).

The record behind these values is PubChem BioAssay AID463173 (ICCB-Longwood Screening Facility, Harvard Medical School, 2010).
